Bcl-xL primary – inhibitors of human Bcl-xL, primary screen, biochemical, fluorescence polarization, HTS. Bcl-2-like protein 1 (Homo sapiens), Q07817. GST-Bcl-xL / FITC-Bim BH3 peptide fluorescence polarization. inhibition, % at 10.9 µM. 0.7% of 320,000 active. AID 2129, 2009;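 active = inhibition above the mean of all tested compounds plus 3 SD, cutoff set per campaign, cut at about 30% in these data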;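 also: 0% = DMSO wells and 100% = unlabeled Bim-BH3 peptide competitor; inhibitors lower millipolarization by displacing the labeled peptide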
EBV gp42 block – Epstein-Barr virus gp42 inhibitors, primary screen, biochemical, uHTS, fluorescence polarization | AID 1085, 2008 | Glycoprotein 42 (Epstein-Barr virus (strain AG876)), Q1HVG2 | 0.42% of 220,000 active | inhibition, % (tested at 21.74 µM) | Fluorescence polarization binding assay, mP read-out; in the data active = inhibition above about 50%
Target sequence (Q1HVG2 whole entry, looked up): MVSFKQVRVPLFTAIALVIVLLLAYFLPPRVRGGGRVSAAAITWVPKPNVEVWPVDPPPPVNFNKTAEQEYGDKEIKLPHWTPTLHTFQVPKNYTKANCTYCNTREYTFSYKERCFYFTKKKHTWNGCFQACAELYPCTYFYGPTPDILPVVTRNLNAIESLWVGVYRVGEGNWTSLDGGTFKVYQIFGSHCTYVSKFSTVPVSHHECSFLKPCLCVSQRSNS
GLD-1 TGE inh – GLD-1/TGE RNA complex disruptors, primary screen, biochemical, fluorescence polarization. 0.44% of 320,000 active. purified GLD-1 + fluorescein TGE RNA. Female germline-specific tumor suppressor gld-1 (Caenorhabditis elegans), Q17339. inhibition, % at 5.96 µM;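 active = percent inhibition above a per-plate cutoff, the plate mean of test compounds plus 3 SD, cut at about 30% in these data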;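 also: 0% = DMSO wells with GLD-1 and probe and 100% = wells lacking GLD-1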
Target sequence (Q17339 whole entry, looked up): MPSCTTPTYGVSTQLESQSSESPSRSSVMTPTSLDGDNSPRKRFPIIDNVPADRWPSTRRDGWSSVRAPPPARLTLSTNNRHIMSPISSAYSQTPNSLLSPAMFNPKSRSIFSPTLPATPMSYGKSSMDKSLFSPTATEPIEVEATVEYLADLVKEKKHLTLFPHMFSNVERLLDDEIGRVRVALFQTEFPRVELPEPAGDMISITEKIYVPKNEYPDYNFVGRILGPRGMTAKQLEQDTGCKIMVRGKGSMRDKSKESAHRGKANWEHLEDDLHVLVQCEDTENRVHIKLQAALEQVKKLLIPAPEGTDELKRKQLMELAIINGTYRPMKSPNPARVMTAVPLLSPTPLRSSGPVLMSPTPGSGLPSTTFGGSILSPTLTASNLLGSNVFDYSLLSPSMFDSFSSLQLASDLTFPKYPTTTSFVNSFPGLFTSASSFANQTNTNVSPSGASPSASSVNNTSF
MEX-5 binding – MEX-5 zinc finger RNA-binding disruptors – biochemical, C. elegans, fluorescence polarization, MLPCN library, primary screen; Zinc finger protein mex-5 (Caenorhabditis elegans), Q9XUB2; MEX-5/FITC-TCR2 RNA binding; stronger effect = lower value; activity score (negative = inhibition of binding), % at 10 µM; 0.38% of 300,000 active; AID 1832, 2009;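 active = inhibition past about -25% in most replicates, and total fluorescence under double the plate's negative control median, limit read from the data; inconclusive = replicates evenly split on the limit, or fluorescence at least double controls; inactive = too little inhibition in most replicates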;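 also: 0% = DMSO and -100% = 5 µM competing unlabeled TCR2 RNA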
eLon inh – inhibitors of E. coli Lon protease, primary screen, biochemical, fluorescence polarization. P0A9M0. purified E. coli Lon protease. inhibition, % at 7.94 µM. 0.42% of 360,000 active. AID 602123, 2011; in the data active = inhibition above about 13%, passing the limit was not always enough;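 also: 0% = enzyme with probe and DMSO and 100% = no enzyme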
E coli Lon conf – E. coli Lon protease inhibitor retest, confirmation, biochemical, fluorescence polarization; shares compounds with eLon inh; 31% of 1,400 active; purified E. coli Lon; inhibition, % at 7.94 µM; in the data active = inhibition above about 16%;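 also: 0% = enzyme with probe and DMSO and 100% = no enzyme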
Numbers without * were called inactive; ? = inconclusive; / = no result given; + = active, no number. In the library only some 1.3% were active in any assay of this set; here they are far more common.

SMILES	Bcl-xL primary	EBV gp42 block	GLD-1 TGE inh	MEX-5 binding	eLon inh	E coli Lon conf
COc1ccc(S(=O)(=O)N2CCN(c3ccc(F)cc3)CC2)cc1C(=O)N1CCOCC1	3.2	/	5.0	-2.5	-3.9	/
Cn1c(=O)c2[nH]c(-c3ccccc3)c(O)c2n(C)c1=O	+	122.4*	+	?	+	+
CCN(CC)c1ccc2nc3ccc(N)cc3[n+](-c3ccccc3)c2c1	/	/	/	/	169.6*	123.9*
O=C(Nc1ccnc(-c2ccncc2)n1)c1ccc(Cl)cc1	5.3	-12.3	8.2	-1.9	-2.8	/
CN(C)c1ccc(C(=S)N2CCCCC2)cc1	3.8	-10.9	2.7	-3.9	45.6*	4.8
CCn1ccnc1[C@@H]1C[C@H]2CN(c3ccccc3OC)C(=O)[C@]23CCCN13	-4.5	-6.8	-7.3	-1.9	-2.1	/
Cc1cc2cc(CN3C(=O)c4ccccc4C3=O)ccc2n1C	10.0	-7.4	17.1	0.2	24.5*	14.0
O=S(=O)(c1ccc2c(c1)OCCO2)N1CCC(n2cnc3cc(F)ccc32)CC1	3.1	-18.0	-4.8	1.6	16.6*	-37.8
COc1cccc(-c2cc(C(=O)NCC3CCCO3)on2)c1 (stereo unspecified)	3.7	/	1.4	-4.6	-2.9	/
COc1ccc(N)cc1-n1c(C)ccc1C	38.4*	-13.2	11.0	-1.2	51.6*	18.1*
O=C(NCc1ccncc1)C(F)(F)C(F)(F)C(=O)NCc1ccncc1	-1.4	-11.4	5.8	-1.0	16.6*	-4.3
Nc1ccc2cc3[nH]c4cc(N)ccc4c3nc2c1	/	/	/	/	+	146.1*
Cc1ccc(S(=O)(=O)c2cc3c(=O)n4cccc(C)c4nc3n(CC3CCCO3)c2=N)cc1C (stereo unspecified)	0.2	-5.8	-4.3	-4.0	4.7	/
COc1ccccc1N1CCN(C2=Nc3cccc4cccc2c34)CC1	2.8	7.4	7.8	-8.0	-12.0	/
COc1ccc(OC)c(C(=O)COC(=O)c2cc(C)oc2C)c1	-0.2	-11.5	-5.8	-3.9	27.4*	-7.2
CCOC(=O)C1=C(CSc2nc3c(cc2C#N)CN(C)CC3)OC(N)=C(C#N)C1c1ccncc1 (stereo unspecified)	114.4*	6.5	61.0*	-50.9*	35.1*	-23.4
Oc1ccc(-c2cn3c(n2)SCC3)cc1	3.8	-24.2	4.0	-0.4	2.4	/
COc1ccccc1C(=O)NCCn1ccc2ccccc21	0.8	-7.8	4.4	1.6	15.7*	10.2
CC(=O)c1ccc2noc(-c3ccc(F)cc3)c2c1	97.8*	95.0*	109.6*	-14.9	16.4*	58.1*
O=C(CCc1nc2ccccc2[nH]1)Nc1ccccc1F	-0.1	-13.7	0.2	3.2	13.9*	0.5
CCC1(c2ccccc2)NC(=O)N(CC(=O)Nc2ccccc2N2CCCC2)C1=O (stereo unspecified)	19.1	/	11.9	-2.1	6.7	/
Cc1cccn2c(=O)c(C=O)c(Cl)nc12	26.9	1.5	14.4	-1.9	-3.1	/
O=C1C(NS(=O)(=O)c2cccs2)=C(N2CCN(c3cccc(Cl)c3)CC2)C(=O)c2ccccc21	25.8	-1.7	13.5	-0.3	19.4*	32.0*
Cc1ccccc1OCC(=O)N/N=C1\CC(=O)CC(C)(C)C1	4.3	/	27.5	-1.9	3.5	/
Cc1cc(=O)cc(C)n1-c1ccc2c(c1)nc(C)n2-c1ccccc1	2.0	/	-1.6	1.9	0.9	/
SMILES	Bcl-xL primary	EBV gp42 block	GLD-1 TGE inh	MEX-5 binding	eLon inh	E coli Lon conf
COc1cc(C=C2C(=O)c3ccccc3C2=O)ccc1O	2.2	-17.0	-6.3	-2.2	2.6	/
Cc1cccc(NC(=S)N=Nc2c(O)n(CN3CCOCC3)c3ccccc23)c1C	3.4	-20.9	0.1	0.5	6.2	/
CCn1ccc(C(=O)NC2C(=O)N3C(C(=O)O)=C(C)CSC23)n1 (stereo unspecified)	-1.6	-13.2	-1.1	/	-6.4	/
CCOC(=O)N1CCC(NC(=O)Cn2c3c(c(-c4ccccc4Cl)cc2=O)CCC3)CC1	1.6	-9.8	6.3	-1.8	19.8*	-9.4
C[C@H](c1ccccc1)N1C[C@H](COCc2ccccc2)Oc2cc(N3CCC[C@H]3C(N)=O)ccc2S1(=O)=O	/	/	/	/	-7.5	/
O=C(CCc1ccccc1)NNC(=O)c1ccncc1	/	/	5.5	/	0.6	/
CCOC(=O)c1sc(N=NC2=C(O)CC(C)(C)CC2=O)c(C(=O)OCC)c1C	1.4	14.4	0.2	6.1	-1.5	/
Cc1ccc(-n2nc3c(=O)n(CCCC(=O)NCC(C)c4ccccc4)nc(C)c3c2C)cc1 (stereo unspecified)	4.0	/	-1.3	-3.3	-6.0	/
O=C(Cn1sc2ccccc2c1=O)NC12CC3CC(CC(C3)C1)C2	21.6	-29.1	1.1	2.4	16.1*	5.4
Cc1ccc(CNC(=O)C(OC(=O)c2cccs2)C(C)C)cc1 (stereo unspecified)	-0.1	/	2.6	0.3	28.3*	-13.5
O=C(Nc1nc2n(n1)C(c1ccccc1)C=C(c1ccccc1)N2)c1ccco1 (stereo unspecified)	26.6	14.7	12.2	0.2	-7.4	/
CC1(C)CC2(C)Nc3ccccc3N2C(=S)N1 (stereo unspecified)	6.5	2.4	0.4	0.8	-6.4	/
CC(=O)Nc1ccc(Nc2ccc3c4c(cc(=O)n3C)-c3ccccc3C(=O)c24)cc1	61.4*	35.5	28.1	-5.1	32.8*	51.9*
O=C(NCc1ccc(F)cc1F)[C@@H]1CCCN1C(=O)[C@@H]1CCCN1C(=O)c1ccc(Cl)cc1	/	/	/	/	-6.5	/
CCOc1ccc(CC(=O)OCc2cc(=O)n3cc(Br)ccc3n2)cc1	1.4	-1.1	2.9	/	41.8*	8.2
O=C1C(NS(=O)(=O)c2ccccc2)=C(N2CCN(c3ccc(F)cc3)CC2)C(=O)c2ccccc21	9.7	15.3	5.0	-1.0	-2.1	/
O=C(COC(=O)/C=C/c1ccco1)NCCN1C(=O)CSC1=O	/	/	/	/	-9.7	/
CCSc1nnc(Cc2cc(=O)[nH]c(=O)[nH]2)n1-c1ccc(F)cc1	4.0	-3.7	4.8	-1.6	-2.7	/
CCC(CC)C(=O)OCC(=O)Nc1cccc([N+](=O)[O-])c1	-0.4	-0.3	3.8	2.8	16.0*	2.0
COc1ccc(C(=O)NNC2=CC(=O)CC(C)(C)C2)cc1OC	1.2	-16.8	3.0	-10.6	17.2*	0.6
O=Cc1cc(Br)c(OC(=O)N2CCOCC2)c(Br)c1	0.6	/	-4.0	0.5	-15.2	/
CCc1sc(C(=O)N(CCOC)c2c(N)n(Cc3ccccc3)c(=O)[nH]c2=O)cc1C	/	/	/	/	-8.9	/
Cc1noc(C)c1C(=O)NCc1ccccc1F	-0.7	-9.3	-4.1	3.1	4.4	/
Cc1ccc(-c2nc3ncccc3o2)cc1NC(=O)c1cccnc1	4.0	-25.8	7.2	-1.4	30.6*	-7.7
